Measurements: PubChem BioAssay
Records with an inconclusive call do not appear. Active and inactive are the calls of the source.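 The calls were made as follows, unless noted: active = efflux inhibition above 0.42, the validation set average plus 4 SD; inconclusive = no clear call, values can overlap the other calls; inactive = the rest.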

Tests used:
[1] = yeast TOR pathway RPL19A-GFP modulators, primary screen, cell-based, S. cerevisiae, multiplex flow cytometry (AID 1862; in the data active = percent of DMSO control GFP below about 86%;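 also: lower values mimic rapamycin by blocking the RPL19A rise seen in DMSO cells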); conditions: S. cerevisiae RPL19A-GFP strain, flow cytometry fluorescence, 3 h; at 10 µM; stronger effect = lower value
[2] = modulators of MEP2-GFP levels in yeast, primary screen, S. cerevisiae, multiplex flow cytometry (AID 1867;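 active = GFP response, as percent of the DMSO control, above the screen-wide mean plus 3 SD, about 139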;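 also: median GFP channel fluorescence of barcode-gated MEP2-GFP cells measured by flow cytometry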); conditions: S. cerevisiae MEP2-GFP strain, 3 h, at 10 µM, stronger effect = higher value, 100% means same as DMSO wells
[3] = modulators of CIT2-GFP expression in yeast, primary screen, S. cerevisiae, GFP fusion, multiplex flow cytometry (AID 1870;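 active = percent response above a set limit, the screen-wide mean plus 3 SD, cut at about 130% in these data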;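 also: barcoded CIT2-GFP strain pooled with four other GFP strains with rapamycin as positive control; median GFP fluorescence per well over plate mean of DMSO wells so 100% = DMSO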); conditions: 3 h, at 10 µM, stronger effect = higher value
[4] = modulators of LAP4-GFP expression in yeast, primary screen, S. cerevisiae, multiplex flow cytometry (AID 1873;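 active = GFP signal, as percent of the solvent control, above the screen mean plus 3 SD, about 149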); conditions: 3 h, at 10 µM, stronger effect = higher value
[5] = modulators of AGP1-GFP expression in yeast TOR pathway, primary screen, cell-based, multiplex flow cytometry, S. cerevisiae (AID 1887;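 active = GFP signal above the screen-wide mean plus 3 SD, that is over about 124.5% of the solvent control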;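 also: AGP1-GFP fusion strain of S. cerevisiae within a five-strain barcoded multiplex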); conditions: 3 h, at 10 µM, stronger effect = higher value
[6] = inhibitors of CD8+ T cell-vesicle binding, pilot screen, LFA-1/ICAM-1 modulator project, MLPCN validation set, flow cytometry (AID 2523;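 active = response below a set limit, under 55% cells CD8-positive and vesicle-bound, and CD8 cells' 90th-percentile brightness under 279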;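 as to vesicle binding response: mean PE anti-B7-1 fluorescence of CD8+ cells relative to row control; 100% = QL9-loaded vesicles with DMSO vehicle in the same plate row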); conditions: 2C mouse CD8+ T cells, at 7 µM, stronger effect = lower value; double positive events: measured here: CD8+/vesicle+ event percentage
[7] = target: Integrin beta-1 (Homo sapiens) + Integrin alpha-4 (Homo sapiens) (UniProt P13612+P05556); assay: inhibition of HUTS-21 binding to VLA-4, pilot screen, VLA-4 allosteric modulator project, U937 cells, HUTS-21 mAb, flow cytometry, validation set (AID 2674;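 active = inhibition above 50%, about 3 SD of the validation set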;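 also: antibody binding induced by the VLA-4 ligand LDV present at three times its Kd; 0% = LDV ligand with antibody and no compound and 100% = antibody without LDV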); conditions: HUTS-21 LIBS mAb binding, at 6.7 µM, stronger effect = higher value, binding induced by LDV ligand
Integrin beta-1 (Homo sapiens) + Integrin alpha-4 (Homo sapiens), sequence (P05556 whole entry, looked up): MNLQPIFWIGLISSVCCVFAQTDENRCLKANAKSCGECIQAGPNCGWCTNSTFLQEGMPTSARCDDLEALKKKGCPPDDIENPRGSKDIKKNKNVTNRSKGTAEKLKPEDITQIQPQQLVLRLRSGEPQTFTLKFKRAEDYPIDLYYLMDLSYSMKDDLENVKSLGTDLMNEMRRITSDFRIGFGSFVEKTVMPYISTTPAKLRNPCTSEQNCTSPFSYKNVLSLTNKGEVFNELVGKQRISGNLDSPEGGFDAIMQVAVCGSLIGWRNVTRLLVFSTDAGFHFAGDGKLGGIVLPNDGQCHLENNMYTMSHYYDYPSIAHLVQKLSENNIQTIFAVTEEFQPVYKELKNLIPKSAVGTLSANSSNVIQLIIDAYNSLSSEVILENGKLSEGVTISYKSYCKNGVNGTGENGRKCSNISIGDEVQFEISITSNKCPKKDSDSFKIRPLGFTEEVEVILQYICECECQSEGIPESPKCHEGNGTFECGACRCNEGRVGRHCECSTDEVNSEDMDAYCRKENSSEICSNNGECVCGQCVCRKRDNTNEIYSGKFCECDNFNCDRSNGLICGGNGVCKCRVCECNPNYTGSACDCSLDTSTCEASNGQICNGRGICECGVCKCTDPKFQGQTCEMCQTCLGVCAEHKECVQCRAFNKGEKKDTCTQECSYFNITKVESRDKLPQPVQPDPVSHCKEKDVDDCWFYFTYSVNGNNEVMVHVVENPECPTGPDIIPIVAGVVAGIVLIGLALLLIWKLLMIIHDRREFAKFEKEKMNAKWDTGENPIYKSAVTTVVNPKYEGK
Integrin beta-1 (Homo sapiens) + Integrin alpha-4 (Homo sapiens), sequence (P13612 whole entry, looked up): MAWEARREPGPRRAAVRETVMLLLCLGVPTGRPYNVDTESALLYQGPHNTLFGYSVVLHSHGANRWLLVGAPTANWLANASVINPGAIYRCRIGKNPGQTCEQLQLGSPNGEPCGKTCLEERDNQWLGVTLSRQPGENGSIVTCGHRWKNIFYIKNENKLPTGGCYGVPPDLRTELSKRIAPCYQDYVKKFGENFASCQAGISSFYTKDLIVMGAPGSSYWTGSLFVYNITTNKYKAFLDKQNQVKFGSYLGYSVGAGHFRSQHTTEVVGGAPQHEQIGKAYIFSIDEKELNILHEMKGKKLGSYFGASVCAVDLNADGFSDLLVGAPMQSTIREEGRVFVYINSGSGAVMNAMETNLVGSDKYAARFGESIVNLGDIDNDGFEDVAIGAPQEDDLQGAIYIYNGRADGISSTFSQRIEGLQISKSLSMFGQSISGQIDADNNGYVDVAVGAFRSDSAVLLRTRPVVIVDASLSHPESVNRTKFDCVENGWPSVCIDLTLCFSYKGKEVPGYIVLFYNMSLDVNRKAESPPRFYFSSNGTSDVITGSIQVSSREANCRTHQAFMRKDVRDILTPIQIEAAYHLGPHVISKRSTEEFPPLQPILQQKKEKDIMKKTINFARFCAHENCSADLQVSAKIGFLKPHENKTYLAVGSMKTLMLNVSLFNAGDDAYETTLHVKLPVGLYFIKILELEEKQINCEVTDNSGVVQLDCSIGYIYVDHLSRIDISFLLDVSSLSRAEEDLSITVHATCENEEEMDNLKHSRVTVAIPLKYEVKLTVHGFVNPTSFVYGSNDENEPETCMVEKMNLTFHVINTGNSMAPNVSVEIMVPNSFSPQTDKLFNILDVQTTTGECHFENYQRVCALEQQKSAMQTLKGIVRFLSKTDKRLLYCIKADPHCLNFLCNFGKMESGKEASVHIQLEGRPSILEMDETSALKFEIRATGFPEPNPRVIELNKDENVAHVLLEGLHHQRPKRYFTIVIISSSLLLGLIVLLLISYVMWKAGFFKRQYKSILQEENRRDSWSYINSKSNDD

[8] = superoxide lowering in aged yeast cells, pilot screen, validation compound set (AID 2706;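 active = superoxide response below 65% of plate, a cut near 3 SD across the whole screen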;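 also: yeast exposed to compound for one week at 30 degrees C before staining; 100% = mean of all compound wells on the same plate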); conditions: S. cerevisiae aging, superoxide DHE fluorescence; at 10 µM; stronger effect = lower value
[9] = target: Beta-adrenergic receptor kinase 1 (Homo sapiens) (UniProt P25098); assay: GRK2 binders displacing RNA aptamer, biochemical, validation, human GRK2, bead flow cytometry (AID 488806;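 active = aptamer binding inhibition above 30%, about 3 SD of noise from non-fluorescent compounds; inactive = inhibition at or below 30%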); conditions: bead-bound GRK2, FAM-aptamer displacement, at 10 µM, stronger effect = higher value
Beta-adrenergic receptor kinase 1 (Homo sapiens), sequence (P25098 whole entry, looked up): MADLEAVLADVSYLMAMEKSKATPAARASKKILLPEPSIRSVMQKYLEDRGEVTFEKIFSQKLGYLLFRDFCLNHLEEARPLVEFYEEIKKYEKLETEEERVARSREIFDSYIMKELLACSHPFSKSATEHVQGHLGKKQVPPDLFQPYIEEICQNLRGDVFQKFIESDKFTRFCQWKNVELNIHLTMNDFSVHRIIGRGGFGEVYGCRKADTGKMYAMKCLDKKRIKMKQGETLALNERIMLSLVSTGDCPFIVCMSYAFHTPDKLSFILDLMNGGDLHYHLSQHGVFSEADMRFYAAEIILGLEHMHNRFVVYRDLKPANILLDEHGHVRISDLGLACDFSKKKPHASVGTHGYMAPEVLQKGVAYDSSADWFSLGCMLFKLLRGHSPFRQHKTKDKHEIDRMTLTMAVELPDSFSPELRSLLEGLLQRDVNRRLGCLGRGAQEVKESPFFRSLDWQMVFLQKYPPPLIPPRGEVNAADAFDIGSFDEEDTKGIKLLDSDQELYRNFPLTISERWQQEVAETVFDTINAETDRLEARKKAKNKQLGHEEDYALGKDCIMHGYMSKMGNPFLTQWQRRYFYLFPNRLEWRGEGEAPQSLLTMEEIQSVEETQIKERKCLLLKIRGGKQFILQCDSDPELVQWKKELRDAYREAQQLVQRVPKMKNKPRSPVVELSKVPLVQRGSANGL

[10] = target: Beta-2 adrenergic receptor (Homo sapiens) (UniProt P07550); assay: beta2AR agonists driving receptor internalization, pilot screen, cell-based, FAP fluorogen, flow cytometry, validation set (AID 504459;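 active = percent response above 42, roughly 3 SD of non-fluorescent test compounds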;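 also: agonist-driven loss of surface beta2AR via internalization measured by FAP dye flow cytometry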); conditions: Am2.2-beta2AR cells, FAP surface receptor flow cytometry; at 10 µM; stronger effect = higher value
Beta-2 adrenergic receptor (Homo sapiens), sequence (P07550 whole entry, looked up): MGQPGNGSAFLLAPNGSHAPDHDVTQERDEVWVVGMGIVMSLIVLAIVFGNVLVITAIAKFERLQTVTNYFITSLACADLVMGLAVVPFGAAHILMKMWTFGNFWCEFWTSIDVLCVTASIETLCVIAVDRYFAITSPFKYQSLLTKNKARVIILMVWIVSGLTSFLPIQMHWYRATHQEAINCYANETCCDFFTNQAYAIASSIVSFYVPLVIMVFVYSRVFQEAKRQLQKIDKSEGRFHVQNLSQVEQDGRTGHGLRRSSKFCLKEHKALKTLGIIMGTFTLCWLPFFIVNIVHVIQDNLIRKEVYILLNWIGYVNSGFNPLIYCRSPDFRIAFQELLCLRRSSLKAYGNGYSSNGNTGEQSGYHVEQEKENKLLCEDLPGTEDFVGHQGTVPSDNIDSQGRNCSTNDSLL

[11] = target: AP-2 complex subunit beta (Homo sapiens) (UniProt P63010); assay: inhibitors of arrestin peptide binding to AP2, pilot screen, biochemical, validation set, GST-AP2 beads, flow cytometry (AID 504541;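 active = inhibition above 54%, about 3 SD of non-fluorescent compounds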;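 also: AP2 carries R879A mutation and is captured from E. coli lysate; bead-bound FITC arrestin peptide fluorescence measuring arrestin peptide binding to AP2; 0% = DMSO wells and 100% = excess unlabeled arrestin peptide control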); conditions: FITC arrestin peptide, at 10 µM, stronger effect = higher value, AP2 beta2 appendage fragment, R879A mutant
AP-2 complex subunit beta (Homo sapiens), sequence (P63010 whole entry, looked up, the tested form may be a part, one chain of several): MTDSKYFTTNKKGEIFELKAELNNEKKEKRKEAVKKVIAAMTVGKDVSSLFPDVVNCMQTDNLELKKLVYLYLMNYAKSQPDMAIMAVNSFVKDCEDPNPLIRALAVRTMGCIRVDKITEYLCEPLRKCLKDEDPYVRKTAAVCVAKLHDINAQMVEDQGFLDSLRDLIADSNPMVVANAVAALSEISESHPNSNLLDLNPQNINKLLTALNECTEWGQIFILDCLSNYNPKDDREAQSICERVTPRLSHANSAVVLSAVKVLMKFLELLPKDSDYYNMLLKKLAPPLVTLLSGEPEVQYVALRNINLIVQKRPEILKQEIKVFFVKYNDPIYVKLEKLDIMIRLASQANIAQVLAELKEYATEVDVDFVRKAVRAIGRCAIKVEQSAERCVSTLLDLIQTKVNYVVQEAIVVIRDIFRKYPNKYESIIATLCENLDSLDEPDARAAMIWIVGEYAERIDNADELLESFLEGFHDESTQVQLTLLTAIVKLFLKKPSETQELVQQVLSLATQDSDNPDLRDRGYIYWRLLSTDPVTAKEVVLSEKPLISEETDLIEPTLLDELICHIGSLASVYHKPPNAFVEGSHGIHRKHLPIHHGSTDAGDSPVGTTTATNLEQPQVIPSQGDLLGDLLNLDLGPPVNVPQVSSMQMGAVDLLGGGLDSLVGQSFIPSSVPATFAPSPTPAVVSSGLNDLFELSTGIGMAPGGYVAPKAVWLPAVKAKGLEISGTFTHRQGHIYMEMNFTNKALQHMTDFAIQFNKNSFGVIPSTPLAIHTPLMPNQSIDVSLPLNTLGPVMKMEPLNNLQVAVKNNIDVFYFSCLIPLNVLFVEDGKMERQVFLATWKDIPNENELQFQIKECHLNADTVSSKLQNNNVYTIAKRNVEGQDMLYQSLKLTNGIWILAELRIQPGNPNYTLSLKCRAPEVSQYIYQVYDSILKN

[12] = yeast V-ATPase proton transport modulators, S. cerevisiae, pHLuorin, HTS validation (AID 504600; in the data active = response above about 15%;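 also: plate controls were DMSO for no effect and reference compound for full effect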); conditions: S. cerevisiae pHLuorin cytosolic pH, at 10 µM, stronger effect = higher value
[13] = test system: anti-desmoglein-3 scFv antibody binding to human DSG3; assay: inhibitors of anti-DSG3 scFv binding to DSG3, pilot screen, biochemical, validation compound set, bead-based, flow cytometry (AID 588368;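 active = binding below the plate cutoff, the plate median minus 3 SD, with a reading above zero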;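 also: signal is the median channel fluorescence of bead-bound GFP antibody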); conditions: Protein G beads, DSG3-Fc, scFv-GFP binding, at 10 µM, stronger effect = lower value
[14] = inhibitors of fungal efflux pumps CDR1, CDR2, MDR1, pilot screen, validation compound set, multiplex, phenotypic (AID 588506);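 also: Nile Red retained in cells so higher fluorescence means more efflux inhibition; 0 = negative control wells and 1 = enniatin B 25 µM full block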; conditions: S. cerevisiae pump-expressing triplex, Nile Red efflux flow cytometry; at 10 µM; stronger effect = higher value; the pumps come from Candida albicans
[15] = target: ATP-binding cassette sub-family B member 6 (Homo sapiens) (UniProt Q9NP58); assay: ABCB6 transporter inhibitors, pilot screen, K562-ABCB6 cells, flow cytometry, validation set (AID 588550;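 active = inhibition above the screen-wide mean plus 3 SD, about 51%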;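 also: 0% = DMSO wells and 100% = benzethonium chloride 70 µM positive control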); conditions: K562-ABCB6 porphyrin accumulation, 1 h, at 10 µM, stronger effect = higher value
ATP-binding cassette sub-family B member 6 (Homo sapiens), sequence (Q9NP58 whole entry, looked up): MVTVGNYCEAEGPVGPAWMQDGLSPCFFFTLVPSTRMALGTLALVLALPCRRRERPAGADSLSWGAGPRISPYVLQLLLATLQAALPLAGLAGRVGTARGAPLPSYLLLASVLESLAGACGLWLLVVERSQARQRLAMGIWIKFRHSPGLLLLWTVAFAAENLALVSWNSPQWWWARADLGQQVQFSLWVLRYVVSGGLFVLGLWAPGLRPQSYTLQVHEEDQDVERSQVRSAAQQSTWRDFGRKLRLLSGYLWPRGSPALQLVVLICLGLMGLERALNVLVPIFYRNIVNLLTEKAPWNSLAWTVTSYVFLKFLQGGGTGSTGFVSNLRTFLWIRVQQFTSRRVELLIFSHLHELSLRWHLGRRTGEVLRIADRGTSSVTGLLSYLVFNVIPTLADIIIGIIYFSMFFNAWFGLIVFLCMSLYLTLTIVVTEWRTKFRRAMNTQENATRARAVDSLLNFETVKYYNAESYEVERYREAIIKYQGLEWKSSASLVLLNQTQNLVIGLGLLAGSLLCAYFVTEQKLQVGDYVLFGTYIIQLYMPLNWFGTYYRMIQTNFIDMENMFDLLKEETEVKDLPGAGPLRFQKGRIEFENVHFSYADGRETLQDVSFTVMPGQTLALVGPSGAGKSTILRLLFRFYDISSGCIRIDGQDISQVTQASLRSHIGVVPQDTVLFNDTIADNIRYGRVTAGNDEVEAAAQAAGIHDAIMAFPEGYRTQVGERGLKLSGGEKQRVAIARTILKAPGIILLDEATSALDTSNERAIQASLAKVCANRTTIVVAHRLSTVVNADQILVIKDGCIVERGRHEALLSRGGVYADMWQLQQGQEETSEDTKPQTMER

[16] = promoters of myeloid differentiation in arrested cells, primary screen, cell-based, GFP/MAC1 double positive, flow cytometry, validation set (AID 588685;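 active = differentiation response of at least 50%, scaled between solvent and reference control, from cells with both markers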;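 also: compound exposure lasts four days before antibody staining and flow analysis; 0% = DMSO wells and 100% = 5 µM fulvestrant positive control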); conditions: ER-HoxA9 marrow cells, stronger effect = higher value, normalized: vehicle 0, fulvestrant 100

Structure (SMILES) | percent of DMSO control GFP [1] | GFP response vs DMSO [2] | percent response of DMSO control [3] | GFP response vs DMSO [4] | GFP response, % of DMSO [5] | double positive events [6] | vesicle binding response [6] | inhibition [7] | superoxide response (% of plate) [8] | aptamer binding inhibition [9] | response [10] | inhibition [11] | response [12] | binding (% of control) [13] | efflux inhibition (fraction of control) [14] | inhibition [15] | differentiation response [16]
Cc1cc(=O)c2c(O)c(O)ccc2o1 | 102% (inactive) | 107% (inactive) | 98.9% (inactive) | 90.7% (inactive) | 101% (inactive) | 60.3% | 30% (inactive) | -7.72% (inactive) | 105% (inactive) | -4% (inactive) | 5.76% (inactive) | -12.7% (inactive) | -0.09% (inactive) | 98.5% (inactive) | -0.07 (inactive) | 7% (inactive) | 9.04% (inactive)
O=C(O)CCCCCCNC(=O)c1cncc(O)c1 | 104% (inactive) | 107% (inactive) | 105% (inactive) | 113% (inactive) | 115% (inactive) | 63.9% | 153% (inactive) | 13.4% (inactive) | 112% (inactive) | 7% (inactive) | -25.8% (inactive) | 12.7% (inactive) | -3.09% (inactive) | 97.3% (inactive) | 0 (inactive) | -5% (inactive) | -4% (inactive)
CC12CN3CC(C)(CN(C1)C3c1ccc(Br)cc1O)C2 (stereo not given) | 101% (inactive) | 108% (inactive) | 108% (inactive) | 123% (inactive) | 106% (inactive) | 57.2% | 197% (inactive) | 6.55% (inactive) | 127% (inactive) | -3% (inactive) | -11.7% (inactive) | -45.4% (inactive) | 19% (active) | 103% (inactive) | 0.21 (inactive) | -1% (inactive) | 2.89% (inactive)
CC(C)CC(NC(=O)CNC(=O)C1O[C@@H]2OC(C)(C)O[C@@H]2[C@H]2OC(C)(C)O[C@@H]12)C(=O)O (stereo not given in full) | 101% (inactive) | 104% (inactive) | 102% (inactive) | 99.9% (inactive) | 102% (inactive) | 62.4% | 214% (inactive) | -46.1% (inactive) | 97.8% (inactive) | -1% (inactive) | -1.33% (inactive) | 9.78% (inactive) | -1.96% (inactive) | 96.9% (inactive) | -0.04 (inactive) | -3% (inactive) | 12.9% (inactive)
Cc1cc(C)nc(NS(=O)(=O)c2ccc(N)cc2)n1 | 108% (inactive) | 98.3% (inactive) | 116% (inactive) | 90.1% (inactive) | 104% (inactive) | 65.7% | 216% (inactive) | -5.64% (inactive) | 95.6% (inactive) | 1% (inactive) | -4.61% (inactive) | -9.4% (inactive) | -1.72% (inactive) | 90.1% (inactive) | 0.11 (inactive) | -1% (inactive) | 6.11% (inactive)
OCC1CCN(Cc2cn(Cc3ccccc3)nc2-c2cc3ccccc3o2)CC1 | 106% (inactive) | 97.2% (inactive) | 97.8% (inactive) | 79.5% (inactive) | 102% (inactive) | 60.9% | 203% (inactive) | 18.2% (inactive) | 99.1% (inactive) | -3% (inactive) | 21% (inactive) | 5.6% (inactive) | -6.29% (inactive) | 98.5% (inactive) | 0.52 (active) | 20% (inactive) | 10% (inactive)
O=C(NC(=S)Nc1ccc2c(c1)OCCO2)c1ccccc1F | 103% (inactive) | 108% (inactive) | 101% (inactive) | 93% (inactive) | 97.7% (inactive) | 61.5% | 2360% (inactive) | 1.12% (inactive) | 109% (inactive) | 2% (inactive) | 5.42% (inactive) | 7.78% (inactive) | 1.01% (inactive) | 98.5% (inactive) | -0.12 (inactive) | 9% (inactive) | 0% (inactive)
COc1cccc2cc(-c3ccccc3)c(=O)oc12 | 105% (inactive) | 106% (inactive) | 101% (inactive) | 140% (inactive) | 106% (inactive) | 61.4% | 134% (inactive) | -1.97% (inactive) | 88.6% (inactive) | 3% (inactive) | -27.6% (inactive) | 10.1% (inactive) | 34.3% (active) | 102% (inactive) | 0.29 (inactive) | 2% (inactive) | -1.05% (inactive)
CC(CN1c2ccccc2Sc2ccccc21)N(C)C (stereo not given) | 92.4% (inactive) | 117% (inactive) | 111% (inactive) | 78.1% (inactive) | 94.9% (inactive) | 74.2% | 363% (inactive) | -2.27% (inactive) | 84.2% (inactive) | -3% (inactive) | -2.04% (inactive) | 1.26% (inactive) | -2.78% (inactive) | 97.2% (inactive) | -0.53 (inactive) | 10% (inactive) | -1.64% (inactive)
CC1(C)Oc2ccc(C#N)cc2[C@@H](N2CCCC2=O)[C@@H]1O | 97.9% (inactive) | 115% (inactive) | 116% (inactive) | 78.7% (inactive) | 99.1% (inactive) | 63% | 180% (inactive) | 2.58% (inactive) | 93% (inactive) | -1% (inactive) | -6.3% (inactive) | 1.01% (inactive) | 0.27% (inactive) | 100% (inactive) | -0.09 (inactive) | 6% (inactive) | 0% (inactive)
